According to PubChem BioAssay (Tox21):
Inconclusive results are not listed. Some structures have more than one record in an assay (separate samples or runs), and their calls can disagree. Active and inactive are the calls of the source. Unless noted, calls come from the whole dose curve.

system: not listed separately; assay: qHTS assay to identify small molecule antagonists of the estrogen receptor alpha (ER-alpha) signaling pathway - cell viability counter screen (AID 743074); conditions: ERalpha-bla HEK293 viability, CellTiter-Glo luminescence, 18 h; series mostly up to 69.4 µM; activity, negative = cytotoxicity: at the top concentration;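 note: HEK293 cells carrying ER-alpha-UAS-bla reporter stimulated with 17beta-estradiol; nearly all actives have a fitted effect of over 45% in size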
% is set by controls: 0 for no effect and ±100 for the full control effect.

| SMILES | activity, negative = cytotoxicity | Potency |
| --- | --- | --- |
| NCCCN1CCN(CCCN)CC1 | 14.3% (inactive) | – |
| CCOC(=O)[C@H](CCc1ccccc1)N[C@@H](C)C(=O)N1Cc2cc(OC)c(OC)cc2C[C@H]1C(=O)O | 26.8% (inactive) | – |
| COc1ccc(S(=O)(=O)Nc2nnc(CC(C)C)s2)cc1 | – | inactive |
| C[C@]12C(=O)OC(=O)[C@H]1[C@H]1C=C[C@@H]2C1 | 19.1% [at 79.1 µM] (inactive) | – |
| COC(C)CCO (centres undefined) | 3.05% (inactive) | – |
| Cn1cnc2c(F)c(Nc3ccc(Br)cc3Cl)c(C(=O)NOCCO)cc21 | 2.9% (inactive) | – |
| Cc1cc(S(=O)(=O)O)c(N)cc1Cl | 5.87% [at 79.1 µM] (inactive) | – |
| OC[C@H]1O[C@@H](O[C@H]2[C@H](O)[C@@H](O)[C@H](O)O[C@@H]2CO)[C@H](O)[C@@H](O)[C@H]1O | -6.94% (inactive) | – |
| C=CCc1cc(OC)c(O)c(C(=O)NCCO)c1 | -12.3% (inactive) | – |
| COc1ccccc1OCC(O)COC(N)=O (centres undefined) | 5.55% [at 32.6 µM] (inactive) | – |
| OCC(CBr)(CBr)CBr | -9.05% (inactive) | – |
| CC1=C2[C@H](/C=C(\C)C(=O)O)CC[C@@H](C)[C@H]2CC1 | 18.8% [at 79.1 µM] (inactive) | – |
| OCCN(CCO)c1ccccc1 | -11.6% (inactive) | – |
| CC(C)C(=O)OC/C=C/c1ccccc1 | 23.4% (inactive) | – |
| CCOC(=O)NCCC[Si](OCC)(OCC)OCC | 13.4% (inactive) | – |
| O=C1C=CC(=O)O1 | 16% [at 79.1 µM] (inactive) | – |

| SMILES | activity, negative = cytotoxicity | Potency |
| --- | --- | --- |
| CN1CCN(C2=Nc3cc(F)ccc3Cc3ccccc32)CC1 | -13% (inactive) | – |
| Oc1ccccc1F | -15.9% (inactive) | – |
| Nc1cccc(S(=O)(=O)O)c1 | -15.6% (inactive) | – |
| COC(=O)C(C)O (centres undefined) | 3.06% [at 79.1 µM] (inactive) | – |
| CC(C)O | – | inactive |
| CCCCC1CCC(=O)O1 (centres undefined) | 17.7% (inactive) | – |
| CC1(C)O[C@@H]2C[C@H]3[C@@H]4CCC5=CC(=O)CC[C@]5(C)[C@@]4(F)[C@@H](O)C[C@]3(C)[C@]2(C(=O)CCl)O1 | 8.25% [at 32.6 µM] (inactive) | – |
| C[C@@H]1CN(c2c(F)c(F)c3c(=O)c(C(=O)O)cn(C4CC4)c3c2F)C[C@H](C)N1 | 17.1% (inactive) | – |
| FC(F)(F)C(Cl)(Cl)Cl | 7.69% (inactive) | – |
| CN(C)Cc1ccccc1 | – | inactive |
| Cc1ncc(CO)c(CN)c1O | -13.8% (inactive) | – |
| CCc1cc(Cl)c(OC)c(C(=O)NC[C@@H]2CCCN2CC)c1O | – | inactive |
| Cc1nnc(SCC2=C(C(=O)O)N3C(=O)[C@@H](NC(=O)Cn4cnnn4)[C@H]3SC2)s1 | 18.4% (inactive) | – |
| CC(C)(CO)[C@@H](O)C(=O)NCCC(=O)O | 10.1% [at 79.1 µM] (inactive) | – |
| CCOC(=O)C1CC(=O)C(=C(O)C2CC2)C(=O)C1 (centres undefined) | -14.7% (inactive) | – |
| CCOc1ccccc1N | 29.2% (inactive) | – |

target: Estrogen receptor (Homo sapiens) (UniProt P03372); assay: qHTS assay to identify small molecule agonists of the estrogen receptor alpha (ER-alpha) signaling pathway (AID 743075); conditions: HEK293 ER-alpha-UAS-bla, beta-lactamase FRET ratio, 18 h; series mostly up to 70.1 µM; activation: at the top concentration;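 note: HEK293 GripTite cells with ER-alpha and UAS-driven beta-lactamase reporter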
Sequence (P03372 whole entry, looked up): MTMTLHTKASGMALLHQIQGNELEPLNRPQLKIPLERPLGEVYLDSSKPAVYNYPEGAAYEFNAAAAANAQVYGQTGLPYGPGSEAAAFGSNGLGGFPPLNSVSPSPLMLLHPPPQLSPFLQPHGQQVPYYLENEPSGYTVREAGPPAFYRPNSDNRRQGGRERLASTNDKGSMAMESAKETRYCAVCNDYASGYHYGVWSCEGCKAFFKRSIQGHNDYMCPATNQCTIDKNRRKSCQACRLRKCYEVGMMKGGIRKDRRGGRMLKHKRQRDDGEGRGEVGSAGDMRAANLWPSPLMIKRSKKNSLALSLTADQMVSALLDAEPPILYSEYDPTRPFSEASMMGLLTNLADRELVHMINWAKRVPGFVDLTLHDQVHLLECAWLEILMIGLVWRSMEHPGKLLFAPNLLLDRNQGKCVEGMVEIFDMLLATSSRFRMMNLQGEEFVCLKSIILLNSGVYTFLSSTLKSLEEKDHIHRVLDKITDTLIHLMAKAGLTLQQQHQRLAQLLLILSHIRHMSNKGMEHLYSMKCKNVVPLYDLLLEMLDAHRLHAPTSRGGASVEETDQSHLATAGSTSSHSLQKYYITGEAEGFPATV

| SMILES | activation | outcome |
| --- | --- | --- |
| NCCCN1CCN(CCCN)CC1 | -0.839% (inactive) | – |
| CCOC(=O)[C@H](CCc1ccccc1)N[C@@H](C)C(=O)N1Cc2cc(OC)c(OC)cc2C[C@H]1C(=O)O | -0.446% (inactive) | – |
| COc1ccc(S(=O)(=O)Nc2nnc(CC(C)C)s2)cc1 | – | inactive |
| C[C@]12C(=O)OC(=O)[C@H]1[C@H]1C=C[C@@H]2C1 | 1.04% [at 79.1 µM] (inactive) | – |
| Cc1cc(S(=O)(=O)O)c(N)cc1Cl | -1.47% [at 79.1 µM] (inactive) | – |
| OC[C@H]1O[C@@H](O[C@H]2[C@H](O)[C@@H](O)[C@H](O)O[C@@H]2CO)[C@H](O)[C@@H](O)[C@H]1O | 2.04% (inactive) | – |
| C=CCc1cc(OC)c(O)c(C(=O)NCCO)c1 | -2.21% (inactive) | – |
| COc1ccccc1OCC(O)COC(N)=O (centres undefined) | -1.1% [at 32.9 µM] (inactive) | – |
| OCC(CBr)(CBr)CBr | 24.6% (inactive) | – |
| CC1=C2[C@H](/C=C(\C)C(=O)O)CC[C@@H](C)[C@H]2CC1 | 3.65% [at 79.1 µM] (inactive) | – |
| OCCN(CCO)c1ccccc1 | 2.1% (inactive) | – |
| CC(C)C(=O)OC/C=C/c1ccccc1 | -0.268% (inactive) | – |
| CCOC(=O)NCCC[Si](OCC)(OCC)OCC | -1.33% (inactive) | – |
| O=C1C=CC(=O)O1 | -1.61% [at 79.1 µM] (inactive) | – |
| CN1CCN(C2=Nc3cc(F)ccc3Cc3ccccc32)CC1 | 5.75% (inactive) | – |
| Oc1ccccc1F | -1.39% (inactive) | – |
| Nc1cccc(S(=O)(=O)O)c1 | -0.472% (inactive) | – |
| COC(=O)C(C)O (centres undefined) | -0.928% [at 79.1 µM] (inactive) | – |
| CC(C)O | – | inactive |
| CCCCC1CCC(=O)O1 (centres undefined) | 1.01% (inactive) | – |
| C[C@@H]1CN(c2c(F)c(F)c3c(=O)c(C(=O)O)cn(C4CC4)c3c2F)C[C@H](C)N1 | -1.32% (inactive) | – |
| FC(F)(F)C(Cl)(Cl)Cl | 0.287% (inactive) | – |
| FC(F)(F)c1ccccc1 | 3.3% (inactive) | – |
| Cc1ncc(CO)c(CN)c1O | 2.42% (inactive) | – |
| CCc1cc(Cl)c(OC)c(C(=O)NC[C@@H]2CCCN2CC)c1O | – | inactive |
| Cc1nnc(SCC2=C(C(=O)O)N3C(=O)[C@@H](NC(=O)Cn4cnnn4)[C@H]3SC2)s1 | 0.485% (inactive) | – |
| O=C1CCCCCCCCCCC(=O)OCCO1 | 6.84% (inactive) | – |
| CC(C)(CO)[C@@H](O)C(=O)NCCC(=O)O | – | inactive |
| CCOC(=O)C1CC(=O)C(=C(O)C2CC2)C(=O)C1 (centres undefined) | -3.53% (inactive) | – |
| CCOc1ccccc1N | -0.587% (inactive) | – |

target: Estrogen receptor (Homo sapiens) (UniProt P03372); assay: qHTS assay to identify small molecule agonists of the estrogen receptor alpha (ER-alpha) signaling pathway using the BG1 cell line (AID 743079; active = well fitted activation curve with a large enough effect in the repeat runs; note: nearly all actives have a fitted effect of over 20% in size; note: potency is the fitted concentration of half-maximal effect); conditions: BG1Luc4E2 cells, ERE-luciferase agonist, 22 h; series mostly up to 70.3 µM; activation: at the top concentration

| SMILES | activation | Potency |
| --- | --- | --- |
| NCCCN1CCN(CCCN)CC1 | -4.81% (inactive) | – |
| CCOC(=O)[C@H](CCc1ccccc1)N[C@@H](C)C(=O)N1Cc2cc(OC)c(OC)cc2C[C@H]1C(=O)O | -0.199% (inactive) | – |
| COc1ccc(S(=O)(=O)Nc2nnc(CC(C)C)s2)cc1 | – | inactive |
| Cc1cc(S(=O)(=O)O)c(N)cc1Cl | 5.58% [at 95 µM] (inactive) | – |
| OC[C@H]1O[C@@H](O[C@H]2[C@H](O)[C@@H](O)[C@H](O)O[C@@H]2CO)[C@H](O)[C@@H](O)[C@H]1O | 1.55% (inactive) | – |
| C=CCc1cc(OC)c(O)c(C(=O)NCCO)c1 | 0.63% (inactive) | – |
| COc1ccccc1OCC(O)COC(N)=O (centres undefined) | -2.7% [at 32.5 µM] (inactive) | – |
| OCC(CBr)(CBr)CBr | 4.33% (inactive) | – |
| CC(C)C(=O)OC/C=C/c1ccccc1 | 11.6% (inactive) | – |
| CCOC(=O)NCCC[Si](OCC)(OCC)OCC | 9.4% (inactive) | – |
| O=C1C=CC(=O)O1 | -1.77% [at 95 µM] (inactive) | – |
| Oc1ccccc1F | -5.79% (inactive) | – |
| Nc1cccc(S(=O)(=O)O)c1 | 8.48% (inactive) | – |
| COC(=O)C(C)O (centres undefined) | -0.565% [at 95 µM] (inactive) | – |
| CC(C)O | – | inactive |
| CCCCC1CCC(=O)O1 (centres undefined) | -8.39% (inactive) | – |
| CC1(C)O[C@@H]2C[C@H]3[C@@H]4CCC5=CC(=O)CC[C@]5(C)[C@@]4(F)[C@@H](O)C[C@]3(C)[C@]2(C(=O)CCl)O1 | 4.37% [at 32.5 µM] (inactive) | – |
| C[C@@H]1CN(c2c(F)c(F)c3c(=O)c(C(=O)O)cn(C4CC4)c3c2F)C[C@H](C)N1 | 3.07% (inactive) | – |
| FC(F)(F)C(Cl)(Cl)Cl | 2.11% (inactive) | – |
| CCCCc1ccc2nc(NC(=O)OC)[nH]c2c1 | – | 2.27 µM (active) |
| FC(F)(F)c1ccccc1 | 0.0096% (inactive) | – |
| CCc1cc(Cl)c(OC)c(C(=O)NC[C@@H]2CCCN2CC)c1O | – | 10.6 µM (active) and inactive |
| Cc1nnc(SCC2=C(C(=O)O)N3C(=O)[C@@H](NC(=O)Cn4cnnn4)[C@H]3SC2)s1 | 0.177% (inactive) | – |
| O=C1CCCCCCCCCCC(=O)OCCO1 | 4.38% (inactive) | – |
| CC(C)(CO)[C@@H](O)C(=O)NCCC(=O)O | – | inactive |
| CCOC(=O)C1CC(=O)C(=C(O)C2CC2)C(=O)C1 (centres undefined) | 2.61% (inactive) | – |
| CCOc1ccccc1N | 9.3% (inactive) | – |
